The values below come from PubChem BioAssay (NCATS).

Records with an inconclusive call do not appear. Activity calls are given as the source filed them. Calls follow the shape of the dose curve; as a rule, active = well fitted inhibition curve with a large enough effect in the signal ratio, with a control signal flat (not every such curve was filed as active); inconclusive = small, poorly fitted or top-dose-only effect, or effect the other way, or a change in a side signal; inactive = flat fitted curve, though single readings scatter; the % refers to the signal ratio.

Glucocorticoid receptor (Homo sapiens), sequence (P04150 whole entry, looked up): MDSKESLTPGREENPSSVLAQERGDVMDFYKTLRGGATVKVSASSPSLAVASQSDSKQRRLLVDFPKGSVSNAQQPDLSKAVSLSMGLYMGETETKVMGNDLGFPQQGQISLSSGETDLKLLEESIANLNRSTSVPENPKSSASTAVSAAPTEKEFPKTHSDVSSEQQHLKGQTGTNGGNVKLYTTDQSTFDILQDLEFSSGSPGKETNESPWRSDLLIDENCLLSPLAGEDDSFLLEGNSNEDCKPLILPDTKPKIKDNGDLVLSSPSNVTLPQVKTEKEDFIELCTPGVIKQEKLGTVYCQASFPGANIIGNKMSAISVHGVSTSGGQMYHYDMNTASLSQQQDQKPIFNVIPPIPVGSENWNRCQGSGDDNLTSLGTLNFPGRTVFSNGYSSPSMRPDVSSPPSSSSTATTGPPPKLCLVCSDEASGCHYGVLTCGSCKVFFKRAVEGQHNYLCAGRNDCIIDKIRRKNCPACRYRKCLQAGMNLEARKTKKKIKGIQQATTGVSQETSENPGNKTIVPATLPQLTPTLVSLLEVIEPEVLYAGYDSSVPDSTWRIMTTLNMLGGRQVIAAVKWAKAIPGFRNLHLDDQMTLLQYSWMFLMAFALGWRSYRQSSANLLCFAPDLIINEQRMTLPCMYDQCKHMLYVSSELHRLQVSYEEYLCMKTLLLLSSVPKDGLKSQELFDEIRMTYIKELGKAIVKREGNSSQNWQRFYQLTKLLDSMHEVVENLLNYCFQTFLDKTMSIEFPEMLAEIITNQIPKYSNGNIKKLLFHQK

The experiment addresses Glucocorticoid receptor (Homo sapiens) (UniProt P04150). The experiment is described as follows: qHTS assay for small molecule antagonists of glucocorticoid receptor signaling (AID 588533). The following applies: HeLa MMTV-bla, GRE beta-lactamase ratio, antagonist mode, 18 h; series mostly up to 76.8 µM. The text has this:
NIH Chemical Genomics Center [NCGC] U.S. Environmental Protection Agency [EPA] National Institutes of Environmental Health Sciences [NIEHS] National Toxicology Program [NTP] NCGC Assay Overview The Glucocorticoid receptor (GR), a nuclear receptor subfamily member and its natural ligands includes […] etc. The GR is a validated drug target for inflammation. GR ligands such as dexamethasone are clinically available as anti-inflammatory drugs. Glucocorticoids implicate a role in carbohydrate, protein and lipid metabolisms and programmed cell death. They are also a component of many chemotherapy regimens for the treatment of leukemias, lymphomas, and myelomas because of their role in the induction of apoptosis.
NCGC Assay Protocol Summary Using a beta-lactamase reporter-gene under control of glucocorticoid response element (GRE), a cell-based assay [CellSensor MMTV-bla HeLa cell line assay developed by Invitrogen] was used to measure GR ligands signaling. CellSensor MMTV-bla HeLa cells were used with assay medium containing 1% charcoal/dextran treated FBS, 0.1 mM NEAA, 1 mM sodium pyruvate and 25mM HEPES. The assay was performed in clear bottom black Greiner 1536-well plates. Library compounds were measured for their ability to inhibit the reporter gene activity. Compounds were screened in a titration series in 1536-well format. […] Data was normalized relative to Dexamethasone control (2 nM, 100%), and DMSO only wells (basal, 0%). Concentration-response titration points for each compound were fitted to the Hill equation yielding concentrations of half-maximal inhibition (IC50) and maximal response (efficacy) values. qHTS protocol for GR beta-lactamase assay in antagonist mode [Step] [Parameter] [Value] [Description] 1. Reagent; 5 uL; 1500 cells/well 2. Incubation; 37 C for 3-5 hrs 3. Compounds; 23 nL; 0.59 nM to 92 uM 4. […] Agonist (Stimulator); 1uL; Dexamethasone at 2 nM (final) concentration 6. Incubation; 37 C for 18 hrs 7. Detection reagent; 1 uL of CCF4-dye 8. Incubation; RT for 2 hrs 9. Detection; Fluorescence; Envision plate reader
(In general: In qHTS, concentration-response curves come from the screen itself.)
Take `c1ccc(NNc2ccccc2)cc1`: the result was inactive.

Turning to `ClCCOCCCl`, the result was inactive.

As to `S=c1[nH]c2ccccc2[nH]1`, the outcome was inactive.

As for `Oc1cccc(Cl)c1`, the result was inactive.

Consider `COC(=O)c1ccccc1N`, for which the result was inactive.

Take `CCOC(=O)C1OC1(C)c1ccccc1` (stereo not given): the outcome was inactive.

With `CC(C)C#N`, the outcome was inactive.

Turning to `CC1CC(=O)O1` (stereo not given), the outcome was inactive.

For `CCCCOCC1CO1` (stereo not given), the result was inactive.

As for `Cc1cccc(N)c1C`, the result was inactive.

On to `Nc1cc(Cl)ccc1O`, for which the outcome was inactive.

Regarding `Cc1ccc(N)cc1N`, the outcome was inactive.

Take `Cc1cc(C)cc(OP(=O)(Oc2cc(C)cc(C)c2)Oc2cc(C)cc(C)c2)c1`: the result was inactive.

On to `CC(Cl)CCl` (stereo not given), for which the outcome was inactive.

Take `C=CCOCC1CO1` (stereo not given): the outcome was inactive.

Regarding `CCC#N`, the result was inactive.

`Oc1ccc(Cl)c(Cl)c1Cl`: the outcome was inactive.

In the case of `CCCCC(CC)COC(=O)c1ccc(C(=O)OCC(CC)CCCC)c(C(=O)OCC(CC)CCCC)c1` (stereo not given), the result was inactive.

For `ClCC(Br)CBr` (stereo not given), the outcome was inactive.

For `Cl/C=C/CCl`, the result was inactive.

For `O=[N+]([O-])c1ccccc1CCl`, the outcome was inactive.

Turning to `CC(C)(COCC1CO1)COCC1CO1` (stereo not given), the outcome was inactive.

On to `CCCCOC(=O)c1ccccc1N`, for which the result was inactive.

Take `CNC(=O)O/N=C/C(C)(C)S(C)=O` (stereo not given): the outcome was inactive.

On to `C=CC#N`, for which the result was inactive.

In the case of `O=[N+]([O-])/C=C/c1ccccc1`, the outcome was inactive.

Regarding `CC(C)(C)C(O)(CCc1ccc(Cl)cc1)Cn1cncn1` (stereo not given), the result was inactive.

Take `O=[N+]([O-])c1ccc(Cl)cc1`: the result was inactive.

Turning to `Clc1cccc(Cl)c1`, the result was inactive.

For `C=CCO`, the outcome was inactive.

`Brc1cccc(-c2ccccc2)c1`: the result was inactive.

`ClC(Cl)Br`: the result was inactive.

Turning to `COC(=O)Nc1cccc(OC(=O)Nc2cccc(C)c2)c1`, the result was inactive.

As for `CC(=O)CCC(C)=O`, the outcome was inactive.

`CC(C)(C)OOC(=O)c1ccccc1`: the result was inactive.

As to `C=CC=O`, the result was inactive.

With `CCBr`, the outcome was inactive.

With `O=[N+]([O-])c1ccc2c3c(cccc13)CC2`, the result was inactive.

For `C=CC(=O)OCC(CC)CCCC` (stereo not given), the outcome was inactive.

Consider `O=C(O)C(Cl)(Cl)Br`, for which the result was inactive.
